ChEMBL document CHEMBL1961873, “Compounds: GSK PKIS; Assays: Nanosyn kinase panel” (2012)

Legend:
[1] = target: T1, Inhibitor of nuclear factor kappa-B kinase subunit epsilon (Homo sapiens) (UniProt Q14164); settings: at 1 µM;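 also: reported values are averaged percent inhibition figures against human IKKε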
T1 sequence (whole entry): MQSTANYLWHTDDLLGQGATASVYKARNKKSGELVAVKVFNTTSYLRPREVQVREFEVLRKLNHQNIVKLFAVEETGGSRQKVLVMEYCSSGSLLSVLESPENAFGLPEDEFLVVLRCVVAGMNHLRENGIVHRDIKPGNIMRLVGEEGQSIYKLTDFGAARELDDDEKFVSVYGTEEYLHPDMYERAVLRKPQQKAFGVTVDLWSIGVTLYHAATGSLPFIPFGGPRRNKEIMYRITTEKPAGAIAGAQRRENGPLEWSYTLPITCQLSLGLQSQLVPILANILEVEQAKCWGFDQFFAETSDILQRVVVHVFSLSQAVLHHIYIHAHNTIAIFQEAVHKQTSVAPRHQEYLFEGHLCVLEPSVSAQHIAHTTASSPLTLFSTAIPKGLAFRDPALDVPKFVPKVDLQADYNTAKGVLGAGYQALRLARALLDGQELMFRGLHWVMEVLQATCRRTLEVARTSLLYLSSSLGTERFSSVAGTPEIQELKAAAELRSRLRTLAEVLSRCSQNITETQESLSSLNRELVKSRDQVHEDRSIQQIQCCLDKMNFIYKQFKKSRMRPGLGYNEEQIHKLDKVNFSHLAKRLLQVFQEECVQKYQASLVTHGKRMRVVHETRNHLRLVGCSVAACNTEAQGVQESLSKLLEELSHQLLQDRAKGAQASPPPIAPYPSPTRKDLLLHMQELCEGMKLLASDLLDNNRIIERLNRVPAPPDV

[2] = target: T2, Serine/threonine-protein kinase Nek1 (Homo sapiens) (UniProt Q96PY6); settings: at 0.1 µM
T2 sequence (whole entry): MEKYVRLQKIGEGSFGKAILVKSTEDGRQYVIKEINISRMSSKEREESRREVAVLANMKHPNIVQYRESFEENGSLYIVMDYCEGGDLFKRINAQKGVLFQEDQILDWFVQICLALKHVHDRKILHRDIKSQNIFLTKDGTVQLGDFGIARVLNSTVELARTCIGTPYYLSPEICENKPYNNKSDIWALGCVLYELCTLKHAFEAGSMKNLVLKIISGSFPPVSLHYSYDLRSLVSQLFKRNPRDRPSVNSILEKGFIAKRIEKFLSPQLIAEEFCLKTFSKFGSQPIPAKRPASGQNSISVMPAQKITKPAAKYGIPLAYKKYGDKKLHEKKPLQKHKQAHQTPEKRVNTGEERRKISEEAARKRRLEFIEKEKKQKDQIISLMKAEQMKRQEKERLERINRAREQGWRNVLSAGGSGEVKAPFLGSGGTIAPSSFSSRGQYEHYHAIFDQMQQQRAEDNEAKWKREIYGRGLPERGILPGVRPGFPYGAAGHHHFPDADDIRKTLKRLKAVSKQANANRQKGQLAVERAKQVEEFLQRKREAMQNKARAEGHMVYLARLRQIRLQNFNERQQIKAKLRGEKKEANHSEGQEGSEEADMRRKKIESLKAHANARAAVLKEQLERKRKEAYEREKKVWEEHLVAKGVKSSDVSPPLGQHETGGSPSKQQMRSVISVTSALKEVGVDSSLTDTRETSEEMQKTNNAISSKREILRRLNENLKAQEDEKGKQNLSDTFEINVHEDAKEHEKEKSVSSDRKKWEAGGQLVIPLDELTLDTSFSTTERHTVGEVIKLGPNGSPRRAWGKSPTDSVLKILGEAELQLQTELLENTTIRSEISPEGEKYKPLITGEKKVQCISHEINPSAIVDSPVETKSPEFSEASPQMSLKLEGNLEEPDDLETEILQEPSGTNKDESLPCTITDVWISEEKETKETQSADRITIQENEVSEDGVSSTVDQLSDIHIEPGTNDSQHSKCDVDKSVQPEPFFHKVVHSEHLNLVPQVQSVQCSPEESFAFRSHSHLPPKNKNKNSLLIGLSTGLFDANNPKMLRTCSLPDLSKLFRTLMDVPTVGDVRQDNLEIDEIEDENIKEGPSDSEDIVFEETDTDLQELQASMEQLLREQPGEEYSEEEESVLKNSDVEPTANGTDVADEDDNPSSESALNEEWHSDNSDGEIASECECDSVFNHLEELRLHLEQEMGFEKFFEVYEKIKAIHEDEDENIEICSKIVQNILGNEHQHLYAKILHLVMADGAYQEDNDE

[3] = target: T2, Serine/threonine-protein kinase Nek1 (Homo sapiens); settings: at 1 µM
[4] = target: T3, Serine/threonine-protein kinase Nek2 (Homo sapiens) (UniProt P51955); settings: at 0.1 µM
T3 sequence (whole entry): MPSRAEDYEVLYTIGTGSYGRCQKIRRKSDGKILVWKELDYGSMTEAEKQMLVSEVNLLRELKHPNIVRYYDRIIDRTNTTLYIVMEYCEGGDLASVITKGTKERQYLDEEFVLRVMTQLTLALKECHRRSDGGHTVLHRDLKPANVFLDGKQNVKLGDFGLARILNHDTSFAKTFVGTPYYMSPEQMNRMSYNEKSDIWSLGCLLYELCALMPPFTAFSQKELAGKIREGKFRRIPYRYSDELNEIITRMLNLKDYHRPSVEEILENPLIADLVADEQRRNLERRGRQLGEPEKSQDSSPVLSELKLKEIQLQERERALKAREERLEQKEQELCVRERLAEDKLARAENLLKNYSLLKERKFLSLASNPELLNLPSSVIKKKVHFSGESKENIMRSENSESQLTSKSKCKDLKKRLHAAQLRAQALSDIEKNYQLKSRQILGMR

[5] = target: T3, Serine/threonine-protein kinase Nek2 (Homo sapiens); settings: at 1 µM
[6] = target: Serine/threonine-protein kinase Nek6 (Homo sapiens) (UniProt Q9HC98); settings: at 0.1 µM
Sequence of Serine/threonine-protein kinase Nek6 (Homo sapiens) (Q9HC98 whole entry): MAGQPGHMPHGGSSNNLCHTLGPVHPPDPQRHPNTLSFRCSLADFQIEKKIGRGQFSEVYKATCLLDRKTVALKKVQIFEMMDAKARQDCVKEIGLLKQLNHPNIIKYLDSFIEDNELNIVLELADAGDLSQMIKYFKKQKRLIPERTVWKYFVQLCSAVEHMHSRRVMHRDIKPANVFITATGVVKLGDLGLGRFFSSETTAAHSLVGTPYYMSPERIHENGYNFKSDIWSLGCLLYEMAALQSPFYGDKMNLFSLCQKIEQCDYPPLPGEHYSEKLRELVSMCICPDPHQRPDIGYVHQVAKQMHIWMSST

[7] = target: Serine/threonine-protein kinase Nek6 (Homo sapiens) (UniProt Q9HC98); settings: at 1 µM
[8] = target: Serine/threonine-protein kinase Nek7 (Homo sapiens) (UniProt Q8TDX7); settings: at 0.1 µM
Sequence of Serine/threonine-protein kinase Nek7 (Homo sapiens) (Q8TDX7 whole entry, looked up): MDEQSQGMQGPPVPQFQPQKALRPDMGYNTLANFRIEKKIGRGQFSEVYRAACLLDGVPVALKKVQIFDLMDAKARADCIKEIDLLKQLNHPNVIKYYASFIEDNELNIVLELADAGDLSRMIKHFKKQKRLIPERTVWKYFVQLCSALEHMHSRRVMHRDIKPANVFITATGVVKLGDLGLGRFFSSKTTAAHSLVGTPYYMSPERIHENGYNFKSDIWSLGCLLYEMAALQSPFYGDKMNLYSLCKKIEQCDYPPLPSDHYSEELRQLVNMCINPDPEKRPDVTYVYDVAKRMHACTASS

[9] = target: Serine/threonine-protein kinase Nek7 (Homo sapiens) (UniProt Q8TDX7); settings: at 1 µM
[10] = target: T4, Serine/threonine-protein kinase Nek9 (Homo sapiens) (UniProt Q8TD19); settings: at 0.1 µM
T4 sequence (whole entry): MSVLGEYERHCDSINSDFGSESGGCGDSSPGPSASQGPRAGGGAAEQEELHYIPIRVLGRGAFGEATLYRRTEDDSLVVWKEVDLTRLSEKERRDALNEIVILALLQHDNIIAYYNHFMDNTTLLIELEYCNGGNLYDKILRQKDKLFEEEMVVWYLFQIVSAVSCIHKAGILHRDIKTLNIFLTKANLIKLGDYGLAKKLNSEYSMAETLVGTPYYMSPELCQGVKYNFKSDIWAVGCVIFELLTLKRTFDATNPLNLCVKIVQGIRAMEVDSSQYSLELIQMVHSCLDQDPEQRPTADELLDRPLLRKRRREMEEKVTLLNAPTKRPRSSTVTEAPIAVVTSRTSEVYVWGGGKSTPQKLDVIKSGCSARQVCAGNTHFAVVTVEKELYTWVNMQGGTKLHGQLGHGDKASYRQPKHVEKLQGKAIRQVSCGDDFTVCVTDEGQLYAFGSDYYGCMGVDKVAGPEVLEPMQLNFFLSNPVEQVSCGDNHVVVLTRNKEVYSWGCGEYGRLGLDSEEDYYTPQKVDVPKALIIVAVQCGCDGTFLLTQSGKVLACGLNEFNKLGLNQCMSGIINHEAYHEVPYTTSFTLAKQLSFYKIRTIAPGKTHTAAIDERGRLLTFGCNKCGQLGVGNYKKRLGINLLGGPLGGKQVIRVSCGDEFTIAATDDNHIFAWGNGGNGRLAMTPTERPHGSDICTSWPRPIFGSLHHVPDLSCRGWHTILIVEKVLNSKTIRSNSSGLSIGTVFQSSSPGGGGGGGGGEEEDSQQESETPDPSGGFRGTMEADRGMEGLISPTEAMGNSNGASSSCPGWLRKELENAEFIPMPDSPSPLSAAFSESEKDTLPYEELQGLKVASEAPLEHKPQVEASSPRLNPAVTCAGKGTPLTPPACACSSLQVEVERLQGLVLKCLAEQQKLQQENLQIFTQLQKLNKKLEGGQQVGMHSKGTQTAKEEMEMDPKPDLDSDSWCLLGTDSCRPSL

[11] = target: T4, Serine/threonine-protein kinase Nek9 (Homo sapiens); settings: at 1 µM
[12] = target: Serine/threonine-protein kinase PLK1 (Homo sapiens) (UniProt P53350); settings: at 0.1 µM
Sequence of Serine/threonine-protein kinase PLK1 (Homo sapiens) (P53350 whole entry): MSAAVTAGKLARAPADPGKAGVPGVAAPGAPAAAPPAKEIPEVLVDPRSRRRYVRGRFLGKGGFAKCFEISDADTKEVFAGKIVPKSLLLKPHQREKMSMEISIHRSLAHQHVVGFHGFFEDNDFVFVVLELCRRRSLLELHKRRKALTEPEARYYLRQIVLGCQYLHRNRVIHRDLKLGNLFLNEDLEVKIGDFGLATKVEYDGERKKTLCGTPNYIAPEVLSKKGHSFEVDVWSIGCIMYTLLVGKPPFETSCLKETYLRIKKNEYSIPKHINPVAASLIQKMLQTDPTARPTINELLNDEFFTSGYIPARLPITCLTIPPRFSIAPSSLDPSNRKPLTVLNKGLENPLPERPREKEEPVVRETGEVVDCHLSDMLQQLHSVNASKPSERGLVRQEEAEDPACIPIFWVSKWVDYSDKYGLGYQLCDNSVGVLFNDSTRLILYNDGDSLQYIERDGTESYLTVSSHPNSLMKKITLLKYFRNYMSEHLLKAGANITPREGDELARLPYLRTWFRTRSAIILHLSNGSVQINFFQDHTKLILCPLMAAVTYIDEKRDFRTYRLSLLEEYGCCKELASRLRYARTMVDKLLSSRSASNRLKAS

[13] = target: Serine/threonine-protein kinase PLK1 (Homo sapiens) (UniProt P53350); settings: at 1 µM
[14] = target: T5, Dual specificity protein kinase TTK (Homo sapiens) (UniProt P33981); settings: at 0.1 µM
T5 sequence (whole entry): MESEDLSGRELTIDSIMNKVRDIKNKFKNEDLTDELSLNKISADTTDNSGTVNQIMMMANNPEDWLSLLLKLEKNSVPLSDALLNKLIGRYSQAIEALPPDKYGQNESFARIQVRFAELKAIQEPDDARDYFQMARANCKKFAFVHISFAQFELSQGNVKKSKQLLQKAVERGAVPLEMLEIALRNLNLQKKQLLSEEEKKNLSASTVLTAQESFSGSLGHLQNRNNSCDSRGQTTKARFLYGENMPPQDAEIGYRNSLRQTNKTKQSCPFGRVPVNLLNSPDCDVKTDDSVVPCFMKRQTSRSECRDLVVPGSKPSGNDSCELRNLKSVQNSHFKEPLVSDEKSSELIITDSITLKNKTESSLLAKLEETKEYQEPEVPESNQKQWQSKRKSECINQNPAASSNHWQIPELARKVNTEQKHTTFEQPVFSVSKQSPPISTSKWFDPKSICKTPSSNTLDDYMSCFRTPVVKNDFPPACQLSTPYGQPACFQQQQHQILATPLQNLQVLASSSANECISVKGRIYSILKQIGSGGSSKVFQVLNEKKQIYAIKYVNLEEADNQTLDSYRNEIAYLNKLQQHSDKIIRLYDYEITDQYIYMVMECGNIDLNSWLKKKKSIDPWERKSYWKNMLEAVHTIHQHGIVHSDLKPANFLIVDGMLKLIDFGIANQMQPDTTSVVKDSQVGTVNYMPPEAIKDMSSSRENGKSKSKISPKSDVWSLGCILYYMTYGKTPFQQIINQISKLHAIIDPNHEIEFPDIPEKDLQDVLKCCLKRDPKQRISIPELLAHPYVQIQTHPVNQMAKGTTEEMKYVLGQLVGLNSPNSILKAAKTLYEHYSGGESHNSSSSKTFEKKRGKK

[15] = tested on: T6, Receptor-type tyrosine-protein kinase FLT3 (Homo sapiens), P36888 [D835Y]; settings: at 1 µM
T6 sequence (whole entry): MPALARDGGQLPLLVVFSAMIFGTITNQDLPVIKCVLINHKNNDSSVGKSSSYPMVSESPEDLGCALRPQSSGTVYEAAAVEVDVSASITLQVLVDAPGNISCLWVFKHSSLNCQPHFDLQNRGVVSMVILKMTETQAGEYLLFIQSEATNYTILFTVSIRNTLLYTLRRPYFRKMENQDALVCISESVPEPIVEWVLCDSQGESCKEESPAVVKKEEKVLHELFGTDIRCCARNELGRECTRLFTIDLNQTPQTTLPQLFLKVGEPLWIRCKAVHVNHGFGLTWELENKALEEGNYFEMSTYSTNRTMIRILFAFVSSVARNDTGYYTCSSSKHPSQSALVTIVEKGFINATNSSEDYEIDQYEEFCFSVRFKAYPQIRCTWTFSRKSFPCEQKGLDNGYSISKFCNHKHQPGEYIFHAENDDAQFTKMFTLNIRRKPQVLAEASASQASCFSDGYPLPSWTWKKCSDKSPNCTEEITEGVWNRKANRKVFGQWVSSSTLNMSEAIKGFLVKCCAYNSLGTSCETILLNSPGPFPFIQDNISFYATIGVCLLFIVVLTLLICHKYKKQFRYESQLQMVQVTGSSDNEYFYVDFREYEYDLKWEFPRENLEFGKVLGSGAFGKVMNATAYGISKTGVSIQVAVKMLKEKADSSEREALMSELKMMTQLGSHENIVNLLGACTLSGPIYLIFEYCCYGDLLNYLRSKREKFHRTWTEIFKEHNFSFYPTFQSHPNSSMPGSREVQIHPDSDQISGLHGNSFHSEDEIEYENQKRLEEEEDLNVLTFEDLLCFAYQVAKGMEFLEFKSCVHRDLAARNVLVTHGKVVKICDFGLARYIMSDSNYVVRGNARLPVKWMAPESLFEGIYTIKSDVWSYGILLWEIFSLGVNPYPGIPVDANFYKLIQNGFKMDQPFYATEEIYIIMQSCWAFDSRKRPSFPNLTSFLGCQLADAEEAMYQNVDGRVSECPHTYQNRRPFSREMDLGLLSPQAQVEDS

[16] = target: Vascular endothelial growth factor receptor 3 (Homo sapiens) (UniProt P35916); settings: at 0.1 µM
Sequence of Vascular endothelial growth factor receptor 3 (Homo sapiens) (P35916 whole entry): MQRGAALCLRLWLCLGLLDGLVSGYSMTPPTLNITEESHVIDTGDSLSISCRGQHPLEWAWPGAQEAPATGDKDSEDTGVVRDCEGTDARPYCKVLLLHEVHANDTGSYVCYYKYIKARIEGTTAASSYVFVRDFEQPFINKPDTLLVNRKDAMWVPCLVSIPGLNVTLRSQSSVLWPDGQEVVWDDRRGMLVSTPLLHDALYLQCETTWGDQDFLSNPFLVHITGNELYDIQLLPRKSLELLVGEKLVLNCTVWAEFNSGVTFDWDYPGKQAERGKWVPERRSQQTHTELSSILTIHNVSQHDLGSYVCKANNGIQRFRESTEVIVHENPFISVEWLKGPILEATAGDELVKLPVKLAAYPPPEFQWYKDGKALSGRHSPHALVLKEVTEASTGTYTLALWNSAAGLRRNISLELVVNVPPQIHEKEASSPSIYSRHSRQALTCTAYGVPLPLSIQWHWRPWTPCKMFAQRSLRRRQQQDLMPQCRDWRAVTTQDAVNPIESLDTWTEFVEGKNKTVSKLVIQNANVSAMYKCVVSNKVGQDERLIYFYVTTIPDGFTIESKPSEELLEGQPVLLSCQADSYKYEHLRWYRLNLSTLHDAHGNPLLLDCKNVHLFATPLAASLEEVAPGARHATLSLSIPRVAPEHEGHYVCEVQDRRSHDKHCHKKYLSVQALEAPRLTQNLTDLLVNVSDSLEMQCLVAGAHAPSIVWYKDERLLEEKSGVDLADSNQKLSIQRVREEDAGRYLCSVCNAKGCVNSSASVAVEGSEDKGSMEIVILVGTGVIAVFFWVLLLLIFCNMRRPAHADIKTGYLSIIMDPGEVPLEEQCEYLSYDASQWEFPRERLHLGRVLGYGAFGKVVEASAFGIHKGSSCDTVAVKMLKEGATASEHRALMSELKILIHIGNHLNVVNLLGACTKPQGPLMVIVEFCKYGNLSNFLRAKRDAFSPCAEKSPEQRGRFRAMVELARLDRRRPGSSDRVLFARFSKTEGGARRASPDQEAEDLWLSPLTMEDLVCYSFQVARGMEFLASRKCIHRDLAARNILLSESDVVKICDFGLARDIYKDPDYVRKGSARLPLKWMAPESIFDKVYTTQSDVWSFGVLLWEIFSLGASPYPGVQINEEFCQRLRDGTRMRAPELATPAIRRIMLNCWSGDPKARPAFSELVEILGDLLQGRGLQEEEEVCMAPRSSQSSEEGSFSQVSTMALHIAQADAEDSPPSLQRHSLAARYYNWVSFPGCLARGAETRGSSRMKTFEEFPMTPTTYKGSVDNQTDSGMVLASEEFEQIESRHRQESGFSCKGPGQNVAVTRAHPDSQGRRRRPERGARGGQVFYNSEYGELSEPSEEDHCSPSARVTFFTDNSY

[17] = target: Vascular endothelial growth factor receptor 3 (Homo sapiens) (UniProt P35916); settings: at 1 µM
[18] = target: Macrophage colony-stimulating factor 1 receptor (Homo sapiens) (UniProt P07333); settings: at 0.1 µM
Sequence of Macrophage colony-stimulating factor 1 receptor (Homo sapiens) (P07333 whole entry): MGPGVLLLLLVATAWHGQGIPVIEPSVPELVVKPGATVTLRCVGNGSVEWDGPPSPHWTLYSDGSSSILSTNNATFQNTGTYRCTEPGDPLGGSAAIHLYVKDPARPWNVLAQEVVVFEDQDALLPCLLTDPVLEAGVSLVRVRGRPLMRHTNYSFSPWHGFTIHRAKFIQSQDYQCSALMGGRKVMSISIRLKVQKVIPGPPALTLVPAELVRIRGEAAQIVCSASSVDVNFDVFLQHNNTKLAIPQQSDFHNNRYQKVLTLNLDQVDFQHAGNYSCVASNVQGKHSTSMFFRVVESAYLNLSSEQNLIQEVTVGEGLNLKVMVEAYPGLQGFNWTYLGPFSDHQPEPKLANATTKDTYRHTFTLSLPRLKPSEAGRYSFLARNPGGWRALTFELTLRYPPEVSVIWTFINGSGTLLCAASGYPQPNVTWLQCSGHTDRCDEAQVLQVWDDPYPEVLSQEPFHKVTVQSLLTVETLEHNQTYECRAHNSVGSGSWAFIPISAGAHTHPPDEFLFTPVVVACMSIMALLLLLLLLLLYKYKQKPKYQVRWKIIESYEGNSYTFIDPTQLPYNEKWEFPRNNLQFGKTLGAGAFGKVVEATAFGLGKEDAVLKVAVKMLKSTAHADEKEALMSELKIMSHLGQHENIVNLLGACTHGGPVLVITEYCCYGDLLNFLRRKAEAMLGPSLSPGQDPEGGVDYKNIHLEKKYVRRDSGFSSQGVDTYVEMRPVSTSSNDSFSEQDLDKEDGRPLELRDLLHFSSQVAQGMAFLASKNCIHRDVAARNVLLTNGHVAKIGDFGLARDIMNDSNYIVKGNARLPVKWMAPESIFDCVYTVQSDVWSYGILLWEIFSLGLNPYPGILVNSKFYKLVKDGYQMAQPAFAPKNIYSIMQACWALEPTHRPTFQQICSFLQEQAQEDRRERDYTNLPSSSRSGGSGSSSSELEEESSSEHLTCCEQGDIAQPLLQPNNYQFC

[19] = target: Macrophage colony-stimulating factor 1 receptor (Homo sapiens) (UniProt P07333); settings: at 1 µM
[20] = target: Tyrosine-protein kinase Fyn (Homo sapiens) (UniProt P06241); settings: at 0.1 µM
Sequence of Tyrosine-protein kinase Fyn (Homo sapiens) (P06241 2-537 limits assumed): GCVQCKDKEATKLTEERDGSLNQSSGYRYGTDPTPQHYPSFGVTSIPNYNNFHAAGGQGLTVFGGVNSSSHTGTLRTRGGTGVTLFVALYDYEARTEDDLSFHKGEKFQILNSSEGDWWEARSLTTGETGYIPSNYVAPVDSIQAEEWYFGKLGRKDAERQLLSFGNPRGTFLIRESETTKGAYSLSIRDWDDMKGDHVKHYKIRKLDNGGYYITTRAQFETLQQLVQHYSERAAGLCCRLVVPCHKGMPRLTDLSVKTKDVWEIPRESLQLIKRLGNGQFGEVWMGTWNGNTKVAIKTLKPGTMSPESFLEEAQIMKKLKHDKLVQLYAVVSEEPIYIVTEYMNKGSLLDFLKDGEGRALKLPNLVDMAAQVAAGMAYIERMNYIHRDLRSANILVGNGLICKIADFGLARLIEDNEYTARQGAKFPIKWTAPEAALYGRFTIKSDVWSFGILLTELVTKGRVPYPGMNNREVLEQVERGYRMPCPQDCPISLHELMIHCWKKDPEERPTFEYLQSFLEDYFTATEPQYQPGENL

Structure (SMILES)	inhibition [1] [%]	inhibition [2] [%]	inhibition [3] [%]	inhibition [4] [%]	inhibition [5] [%]	inhibition [6] [%]	inhibition [7] [%]	inhibition [8] [%]	inhibition [9] [%]	inhibition [10] [%]	inhibition [11] [%]	inhibition [12] [%]	inhibition [13] [%]	inhibition [14] [%]	inhibition [15] [%]	inhibition [16] [%]	inhibition [17] [%]	inhibition [18] [%]	inhibition [19] [%]	inhibition [20] [%]
CCn1c(-c2nonc2N)nc2c(C#CC(C)(C)O)ncc(OC3CCNCC3)c21	95.8	2.28	2.37	3.31	2.51	-0.18	1.86	-3.88	5.15	2.14	5.22	2.8	5	5.34	0.12	8.92	26.6	1.2	2.92	1.53
COc1cc(N2CCN(C(C)C)CC2)ccc1Nc1nc(Nc2ccc(F)cc2C(N)=O)c2cc[nH]c2n1	4.36	3.16	11.2	3.34	2.89	2.32	5.57	2.07	7.1	4.13	13.5	16	64.8	83	40.7	3.45	2.68	11.7	48.1	2.48
[O-][S+]1CCN(Cc2ccc(-c3ccc4ncnc(Nc5ccc(OCc6cccc(F)c6)c(Cl)c5)c4c3)o2)CC1	7.12	1.83	3.84	6.03	7.92	12.5	1.99	2.99	8.43	12.2	11.6	4.06	4.68	14.8	-0.26	4.68	7.72	1.84	5.71	1.57
COc1cc2c(cc1Nc1nc(Nc3ccsc3C(N)=O)c3cc[nH]c3n1)N(C(=O)CN(C)C)CCC2(C)C	35.2	2.74	2.8	6.02	7.22	2.59	5.27	12.7	42.1	4.77	9.86	56.7	89.4	40	22.1	3.15	5.12	81.7	94.3	0.64
